According to PubChem BioAssay (NCATS):
“And” between values parts separate entries of the source, which are not always exact repeats. Equal entries are not always repeated. Inconclusive results are not listed. Values without a mark were called inactive. The source made the active and inactive calls. Calls follow the shape of the dose curve; as a rule, active = well fitted inhibition curve with a large enough effect; inconclusive = small, poorly fitted or top-dose-only effect; inactive = flat fitted curve, though single readings scatter.

Key:
Assay in all cases: Cytotoxic Profiling of Annotated Libraries Using Quantitative High-Throughput Screening (AID 1296008); also: nearly all actives have a fitted effect of over 60% in size
Settings in all cases: Five cell lines viability, CellTiter-Glo ATP luminescence, 48-72 h; max response: stronger effect = lower value
[1] = test system: CRL-7250
Procedure, shortened: (§1)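 Cytotoxicity was measured as CellTiter-Glo ATP luminescence, read after 10 min at room temperature. Compound treatment of the cells lasted 48 or 72 hr at 37 degrees Celsius in a qHTS format.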

[2] = test system: HEK293
Procedure, shortened: as §1

[3] = test system: HaCat
Procedure, shortened: as §1
% is scaled to controls: 0 for no effect and ±100 for the full control effect; potency is read from the fitted curve at half-maximal effect.

Compound: CCCCCCCCCCCCCCCC(=O)O[C@H]1[C@@H](O)[C@@H](O)[C@@H]([C@H](NC(=O)[C@@H]2C[C@@H](CCC)CN2C)[C@H](C)Cl)O[C@@H]1SC
- outcome [1]: inactive
- max response [2]: -29.9%
- outcome [3]: inactive

Compound: CO[C@H]1C=CO[C@@]2(C)Oc3c(C)c(O)c4c(O)c(c(C=NN5CCN(C)CC5)c(O)c4c3C2=O)NC(=O)C(C)=CC=C[C@H](C)[C@H](O)[C@@H](C)[C@@H](O)[C@@H](C)[C@H](OC(C)=O)[C@H]1C
- max response [1]: -4.52%
- max response [2]: 3.97%
- outcome [3]: inactive

Compound: O=C(CCCN1CCN(c2ccc(F)cc2)CC1)NC1c2ccccc2CSc2ccccc21 (stereo unspecified)
- Potency [1]: 8.33 µM (active)
- Potency [2]: 3.72 µM (active)
- max response [3]: -5.32%

Compound: CC(C)[C@H](O)C(=O)N[C@@H](C)C(=O)N[C@@H]1C(=O)N(C)CCc2ccccc21
- max response [1]: -12.5%
- max response [2]: -11.6%
- max response [3]: 1.12%

Compound: COC(=O)[C@H](c1ccccc1Cl)N1CCc2sccc2C1
- max response [1]: -2.92%
- max response [2]: 3.92%
- max response [3]: -12%

Compound: CC[C@H](NC(=O)[C@H](C)NC)C(=O)N1C[C@@H](O)C[C@H]1Cc1c(-c2[nH]c3cc(F)ccc3c2C[C@H]2C[C@H](O)CN2C(=O)[C@H](CC)NC(=O)[C@H](C)NC)[nH]c2cc(F)ccc12
- outcome [1]: inactive
- max response [2]: 1%
- outcome [3]: inactive

Compound: CC[C@@H]([C@H](C)O)n1ncn(-c2ccc(N3CCN(c4ccc(OCC5CO[C@@](Cn6cncn6)(c6ccc(F)cc6F)C5)cc4)CC3)cc2)c1=O (stereo partly specified)
- max response [1]: -19.5%
- Potency [2]: 14.8 µM (active)
- max response [3]: -20.3%

Compound: CC1CCN(c2cc(N3CCN(C)CC3)ccc2NC(=O)c2cc(C#N)c[nH]2)CC1
- outcome [1]: inactive
- max response [2]: 0.425%
- max response [3]: 2.9%
- outcome [3]: inactive

Compound: CC(C)=CCCC(C)=CCCC(C)=CCCC(C)=CCCC(C)=CCCC(C)=CCCC(C)=CCCC(C)=CCCC(C)=CCO
- max response [1]: 0.939%
- max response [2]: -3.76%
- max response [3]: 1.51%

Compound: CC(=O)NCCC(=O)N[C@@H](CCC(N)=O)C(=O)N[C@@H](CO)C(=O)N[C@@H](CCC(N)=O)C(=O)N[C@@H](CCC(N)=O)C(=O)N[C@H](C(=O)N[C@@H](Cc1ccccc1)C(=O)N[C@]1(C)CCCCCCC=CCCC[C@@](C)(C(=O)N[C@@H](CCC(N)=O)C(=O)N[C@@H](CC(N)=O)C(N)=O)NC(=O)[C@H](CC(C)C)NC(=O)[C@H](CC(C)C)NC(=O)[C@@H](CCCNC(=N)N)NC(=O)[C@H](Cc2c[nH]c3ccccc23)NC(=O)[C@H](CC(C)C)NC(=O)[C@H](CC(N)=O)NC1=O)[C@H](C)O
- max response [1]: 1.13%
- max response [2]: -2.69%
- outcome [3]: inactive

Compound: COc1ccc(-c2cc(=O)c3c(O)cc(O[C@@H]4O[C@H](CO[C@@H]5O[C@@H](C)[C@H](O)[C@@H](O)[C@@H]5O)[C@@H](O)[C@H](O)[C@@H]4O)cc3o2)cc1O
- max response [1]: -4.94%
- outcome [2]: inactive
- outcome [3]: inactive

Compound: Cc1cnc(Nc2cccc(CN3CCOCC3)c2)nc1Nc1cccc(S(=O)(=O)NC(C)(C)C)c1
- outcome [1]: inactive
- outcome [2]: inactive
- max response [3]: -19.2%
- outcome [3]: inactive

Compound: CCn1c(-c2nonc2N)nc2cncc(CNC3CCNCC3)c21
- Potency [1]: 7.31 µM (active)
- Potency [2]: 10.5 µM (active) and 2.31 µM (active)
- max response [3]: -17.9%
- outcome [3]: inactive

Compound: CC1(COc2ccc3c(c2)ncn3-c2ccc3cccc(N4CCC(N)CC4)c3n2)COC1
- Potency [1]: 11.6 µM (active)
- Potency [2]: 7.43 µM (active) and 8.2 µM (active)
- Potency [3]: 20.6 µM (active)

Compound: C[C@@]1(C(=O)Nc2ccc(F)nc2)CCCN1c1nc(Nc2cc(C3CC3)[nH]n2)c2cccn2n1
- Potency [1]: 11.8 µM (active) and 11.6 µM (active)
- Potency [2]: 3.72 µM (active)
- max response [3]: -23.7%

Compound: O=C(CO)N1CCC(c2[nH]nc(-c3ccc(Cl)cc3)c2-c2ccncn2)CC1
- max response [1]: 0.635% and -7.11%
- max response [2]: -13.1% and -1.15%
- max response [3]: -4.95%

Compound: C[C@]12CC[C@@H]3c4ccc(O)cc4CC[C@H]3[C@H]1[C@@H](O)[C@@H](O)[C@H]2O
- max response [1]: 0.316%
- outcome [2]: inactive
- outcome [3]: inactive

Compound: CCOC(=O)[C@@H](N)CCC(=O)N[C@@H](CSCc1ccccc1)C(=O)N[C@@H](C(=O)OCC)c1ccccc1
- outcome [1]: inactive
- max response [2]: -7.26%
- outcome [3]: inactive

Compound: COc1c(C)cnc(Cn2cnc3c(Cl)nc(N)nc32)c1C
- Potency [1]: 0.935 µM (active)
- Potency [2]: 0.132 µM (active)
- Potency [3]: 0.296 µM (active)

Compound: C[C@H]1O[C@@H](n2cc(F)c(=O)[nH]c2=O)[C@H](O)[C@H]1O
- max response [1]: -14.8%
- Potency [2]: 13.2 µM (active)
- max response [3]: -27.2%

Compound: CNC(=O)[C@H](CC1=CN=C2C=CCC=C12)NC(=O)[C@@H](CC(=O)NO)CC(C)C
- max response [1]: -4.69%
- max response [2]: 4.44%
- max response [3]: -12.2%

Compound: CC(C)CN(C[C@H](O)[C@H](Cc1ccccc1)NC(=O)O[C@H]1CCOC1)S(=O)(=O)c1ccc(N)cc1
- max response [1]: 0.909%
- max response [2]: -14.4%
- max response [3]: -15.1%

Compound: Cc1nc(NC(=O)N2CCC[C@@H]2C(N)=O)sc1-c1csc(C(C)(C)C)n1
- Potency [1]: 1.32 µM (active)
- Potency [2]: 2.35 µM (active)
- Potency [3]: 1.87 µM (active)

Compound: CCC(c1ccc(O)cc1)C(CC)c1ccc(O)cc1 (stereo unspecified)
- outcome [1]: inactive
- max response [2]: -1.04%
- outcome [3]: inactive

Compound: FC(F)(F)c1ccc(C=Cc2nc(COc3ccc(CCCCn4ccnn4)cc3)co2)cc1
- Potency [1]: 0.0132 µM (active)
- max response [2]: -116%
- Potency [3]: 7.43 µM (active)

Compound: C[C@H](CCC(=O)O)[C@H]1CC[C@H]2[C@H]3[C@@H](CC[C@]12C)[C@@]1(C)CC[C@@H](O)C[C@H]1C[C@@H]3O
- max response [1]: -2.21%
- outcome [2]: inactive
- outcome [3]: inactive

Compound: CC1(C)CC(=O)c2c(C(F)(F)F)nn(-c3ccc(C(N)=O)c(NC4CCC(O)CC4)c3)c2C1 (stereo unspecified)
- Potency [1]: 0.259 µM (active)
- Potency [2]: 52.6 nM (active) and 58 nM (active)
- Potency [3]: 132 nM (active) and 231 nM (active)

Compound: CC(O)=C(C#N)C(=O)Nc1ccc(C(F)(F)F)cc1
- max response [1]: -8.07%
- Potency [2]: 11.8 µM (active)
- max response [3]: -27.6%

Compound: COc1cc(N2CCN(C)CC2)ccc1Nc1nc(N)c(C(=O)c2c(Cl)cccc2Cl)s1
- max response [1]: -21%
- Potency [2]: 23.5 µM (active)
- outcome [3]: inactive

Compound: OC[C@H]1O[C@@H](O[C@H]2[C@@H](O)[C@@](O)(CO)O[C@@H]2CO)[C@H](O)[C@@H](O)[C@@H]1O
- max response [1]: -0.0942%
- max response [2]: -3.28%
- max response [3]: 1.22%

Compound: O=c1[nH]c(=O)n([C@H]2C[C@@H](O)[C@@H](CO)O2)cc1I
- max response [1]: -2.59%
- max response [2]: -22.9%
- max response [3]: 1.35%
